CtBP-E1A blk: qHTS Assay for Inhibitors of the CtBP/E1A Interaction. AlphaScreen GST-E1A/His-CtBP binding, 1536-well; hits give low values. activity change, % (no concentration beside the values). 340,000 compounds, 0.49% hits. AID 651724, 2012
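GST-E1A and His-tagged CtBP (125 nM each as 5X stock) were preincubated with pin-transferred compound for 2 h at 37 °C in the dark, then glutathione donor and nickel acceptor beads were added for 1 h before AlphaScreen reading.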
PKM2 act: qHTS Assay for Activators of Human Muscle isoform 2 Pyruvate Kinase; Pyruvate kinase PKM (Homo sapiens), P14618; purified PKM2, Kinase-Glo ATP luminescence, activation; response scale: 0% is enzyme alone, no compound; Potency, µM (series often up to 57.5 µM), hits mostly activators; 260,000 compounds, 0.34% hits; AID 1631, 2009; active = well fitted activation curve with a large enough effect; inconclusive = small, poorly fitted or top-dose-only effect; inactive = no such curve, though single readings can be large or run the other way; note: nearly all actives have a fitted effect of over 55% in size
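ATP formation by purified human PK-M2, quantified via coupled luciferase luminescence after 1 h at room temperature with 0.1 mM ADP and 0.5 mM PEP final.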
MBNL1-CUG inh: qHTS Assay for Inhibitors of MBNL1-poly(CUG) RNA binding; TR-FRET MBNL1-His/biotin-(CUG)12 binding, 665/545 ratio; Muscleblind-like protein 1 (Homo sapiens), Q9NR56; 280,000 compounds, 0.036% hits; Potency, µM (highest dose often 57.5 µM), usual class: inhibitors; active = well fitted inhibition curve with a large enough effect in the signal ratio, with a control signal flat, not every such curve was filed as active; inconclusive = small, poorly fitted or top-dose-only effect, or effect the other way, or a change in a side signal; inactive = no such curve, though single readings can be large or run the other way; the % refers to the signal ratio
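Compounds (final 92 nM to 58 uM) are added to His-tagged MBNL1 and biotin-(CUG)12, then terbium anti-His antibody and streptavidin-XL665 (5 nM final). After 60 min at room temperature, the 665/545 nm ratio is read.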
Six1-Eya2 blk: qHTS Assay for Inhibitors of the Six1/Eya2 Interaction | 360,000 compounds, 0.56% hits | activity change, % (no concentration beside the values) | AlphaScreen GST-Six1/His-Eya2 binding, biochemical; hits give low values | Homeobox protein SIX1 (Homo sapiens) + Protein phosphatase EYA2 (Homo sapiens), …
Target sequence (O00167 whole entry, looked up): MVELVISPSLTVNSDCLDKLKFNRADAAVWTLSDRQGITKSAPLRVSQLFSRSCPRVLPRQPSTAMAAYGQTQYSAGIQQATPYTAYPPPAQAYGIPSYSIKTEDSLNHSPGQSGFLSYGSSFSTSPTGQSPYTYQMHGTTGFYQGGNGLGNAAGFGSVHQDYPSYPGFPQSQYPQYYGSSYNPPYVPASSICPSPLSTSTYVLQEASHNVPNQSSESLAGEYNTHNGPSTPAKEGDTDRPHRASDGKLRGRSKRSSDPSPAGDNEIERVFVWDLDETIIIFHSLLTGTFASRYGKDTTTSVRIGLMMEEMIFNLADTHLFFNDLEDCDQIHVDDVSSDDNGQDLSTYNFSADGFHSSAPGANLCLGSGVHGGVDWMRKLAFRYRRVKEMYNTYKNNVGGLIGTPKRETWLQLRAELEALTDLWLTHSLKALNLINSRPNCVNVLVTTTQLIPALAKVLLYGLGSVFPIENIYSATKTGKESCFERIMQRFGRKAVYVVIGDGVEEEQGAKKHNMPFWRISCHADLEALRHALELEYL
Target sequence (Q15475 whole entry, looked up): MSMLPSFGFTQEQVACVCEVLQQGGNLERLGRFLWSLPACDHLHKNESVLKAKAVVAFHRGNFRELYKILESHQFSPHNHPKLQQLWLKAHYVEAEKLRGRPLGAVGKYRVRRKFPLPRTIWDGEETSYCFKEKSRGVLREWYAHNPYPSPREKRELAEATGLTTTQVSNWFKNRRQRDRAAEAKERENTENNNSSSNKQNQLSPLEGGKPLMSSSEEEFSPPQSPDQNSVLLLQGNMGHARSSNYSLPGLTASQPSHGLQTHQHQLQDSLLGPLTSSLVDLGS
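AlphaScreen luminescence read after one hour at 37 °C in darkness. Pin-transferred compounds met GST-Six1 and His-Eya2 protein (5X stock 250 nM/500 nM) plus glutathione donor and Ni-chelate acceptor beads (5X, 50 ug/mL).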
Hits are given with their value; n = inactive; u = inconclusive; x = no result shown; [ ] = dose if it differs, or a comment. Only some compounds are listed: those with a hit (about 0.93% of all), similar ones and a draw of the others. Cut-off read from the data, not from the text of the source, unless noted: active = activity change below about -65%; inconclusive = mostly about -30% to -63%; inactive = weaker than that.

SMILES	CtBP-E1A blk	PKM2 act	MBNL1-CUG inh	Six1-Eya2 blk
COc1ccc(N=Nc2cc(-c3ccccc3)ccc2O)cc1	-69.3	n	n	u
CN(C)CCNc1ccc2nnn3c4ccc(O)cc4c(=O)c1c23	n	x	x	-77
C=CCN1c2ccccc2[C@]23C[C@@H](C(=O)OC)N(S(=O)(=O)c4c(C)noc4C)C2=NC(C(=O)OC)=C(C(=O)OC)[C@H]13	x	n[11.5 µM]	x	x
Cc1ccc(/C=C/C(=O)Nc2sc(C)c(C)c2C(=O)OC(C)C)o1	n	16µM	x	n
COc1ccccc1CNC(=O)CSc1ccc(-c2ccccn2)nn1	x	n	n	-67
O=C(Nc1nc(-c2ccccn2)cs1)C1COc2ccccc2O1 (configuration not stated)	u	n	u	-91
Cc1n[nH]c(=S)n(/N=C/c2cccc([N+](=O)[O-])c2)c1=O	-66	n	x	u
Cc1c(N/N=C(\C#N)C(=O)c2ccc(Cl)cc2)c(=O)n(-c2ccccc2)n1C	-76	n	n	-82
COC(=O)[C@]12CCCCC=C1N(CCc1ccc(OC)c(OC)c1)C(=O)[C@H](CC(=O)N1CCOCC1)C2	n	x	x	n
NC(c1csc(Nc2ccccn2)n1)C1CCCCC1 (configuration not stated)	-80	x	x	u
C[C@H]1Cc2c(COc3ccccc3)nc3c(c2CO1)CN(S(=O)(=O)c1ccc2c(c1)OCCN2C)CC3	x	n[11.5 µM]	x	x
CCCCS(=O)(=O)N1CCc2nc(COc3ccccc3)c3c(c2C1)CO[C@@H](C)C3	x	n[11.5 µM]	x	x
Nc1ccc(Br)c2cccnc12	n	n	n	n
CC(C)c1ccc(NC(=O)Nc2nc(C(N)COCc3ccccc3)cs2)cc1 (configuration not stated)	n	x	x	n
O=C1CC(Cc2ccccc2)C(=O)N1Cc1ccco1 (configuration not stated)	n	28µM	n	n
CCc1nc2ccc(C(=O)N(C)C(C)C)cn2c1N(CC)Cc1cccc(Br)c1	n	x	x	n
Cc1cccc(OCc2nnc(SCC(=O)Nc3nccs3)o2)c1	-93	n	x	-94
CN1CCN(c2ccc(NC(=O)c3cccc(S(=O)(=O)N4CCCC4)c3)cc2)CC1	n	x	x	n
O=C(NN=Cc1c(O)ccc2ccccc12)c1ccncc1	u	x	x	-88.6
Cc1ccc(-c2nn3c(C)nnc3c3ccccc23)cc1S(=O)(=O)N1CCN(CCO)CC1	n	n	n	n
Cn1c2ccccc2c2n[nH]c(=S)nc21	-79	n	u	-83
O=C(N/N=C/c1ccc(O)c(O)c1O)/C(=C/c1ccc([N+](=O)[O-])cc1)NC(=O)c1ccccc1	-94	n	u	-90
NC(=S)N/N=C/c1ccccc1O	-68	n	x	-87
COc1ccc2nc(C)cc(SCC(=O)N/N=C/c3ccc(O)cc3O)c2c1	-70	n	x	-74
C/C(=N\NC(=O)c1nnn(-c2nonc2N)c1CN(C)c1ccccc1)c1ccc(O)cc1	n	x	n	n
SMILES	CtBP-E1A blk	PKM2 act	MBNL1-CUG inh	Six1-Eya2 blk
CC(=O)Nc1sc(N/N=C/c2ccccc2F)nc1-c1ccc(C)cc1	x	10µM	n	n
Cc1cc(C(=O)CCl)c(C)n1-c1cccc(S(=O)(=O)N2CCOCC2)c1	-91	n	n	-69
O=[N+]([O-])c1ccc(N/N=C2\CC3CC=CC23)c([N+](=O)[O-])c1 (configuration not stated)	n	u	u	-69
CC(C)CNc1ncnc2c1ncn2[C@H]1CN(CCc2ccccc2)C[C@@H](CO)O1	n	x	x	n
COC(=O)c1ccccc1S(=O)(=O)N1CCc2nc(-c3ccccc3)c3c(c2C1)CO[C@@H](C)C3	x	n[11.5 µM]	x	x
CN=c1scc(-c2cccs2)n1/N=C/c1ccc(O)c(O)c1O	-88	n	n	-77
O=S(=O)(c1ccccc1F)N1CCN(C(=S)NCc2ccccc2)CC1	n	u	n	n
Cc1cc(C(=O)CN2C(=O)CN(C)C2=O)c(C)n1-c1cccc(S(=O)(=O)N2CCOCC2)c1	x	n	n	n
CC(C)(C)c1ccc(C(=O)Oc2ccc3c(c2)OCC3=O)cc1	n	n	n	n
Cc1ccccc1CN1C(=O)c2ccccc2C1c1nnnn1-c1ccc2c(c1)OCCO2 (configuration not stated)	n	x	x	n
COc1ccc(/C=C\c2nc(=O)c3ccccc3o2)cc1	-69	n	n	n
O=C(CCc1ccc(S(=O)(=O)N2CCOCC2)cc1)N/N=C/c1ccc(O)c(O)c1O	-72.8	n	x	-68.2
COc1ccc(-c2ncccc2O)cc1	n	n	n	n
COC(=O)C[C@@H]1CC[C@H](NC(=O)Nc2cccc(F)c2)[C@@H](CO)O1	n	x	x	n
COc1cccc(NC2=C(NCCO)C(=O)c3ccccc3C2=O)c1	u	n	u	u
O=C(Oc1ccc2c(c1)OCC2=O)c1ccccc1	n	n	n	-71
O=C1OC(c2ccccc2)=C/C1=C/N1CCOCC1	n	15.8µM	n	n
CCOc1cc2c(c3c1C(c1ccccc1)N(S(=O)(=O)c1ccc(C)cc1)C3)C(=O)C=CC2=O (configuration not stated)	n	x	x	n
CCOC(=O)c1cc2ccccc2n1C1CCN(C)CC1	n	x	x	n
COc1ccccc1NC(=O)C1=C(C)NC(=O)NC1c1ccccc1[N+](=O)[O-] (configuration not stated)	n	25µM	n	n
COc1ccccc1NC(c1cccnc1)c1ccc2cccnc2c1O (configuration not stated)	-78	n	n	-79
CC(=O)/C(=N/Nc1ccccc1[N+](=O)[O-])N1CCCc2ccccc21	-75	n	x	-74
CCOC(=O)c1sc(NC(=O)C(CC)Sc2nnc3c4ccccc4n(C(C)C)c3n2)nc1C (configuration not stated)	n	n	n	n
Oc1c(Br)cc(Br)cc1/C=N/NC(=S)N[C@H]1CC2C=CC1C2 (some centres not stated)	n	n	n	n
Cc1cccc(NC2=C(NCCO)C(=O)c3ccccc3C2=O)c1	n	n	u	-67
SMILES	CtBP-E1A blk	PKM2 act	MBNL1-CUG inh	Six1-Eya2 blk
COc1ccc(NC(=O)c2cc(C3CCCCN3C(=O)c3ccccc3)on2)c(C)c1 (configuration not stated)	n	x	x	n
O=C(N/N=C/c1c(O)ccc2ccccc12)c1cccnc1	-91.6	x	u	-66.8
NC(=O)c1cccc(-c2ccnc3c2CC(C(=O)Nc2ccc(Cl)cc2)O3)c1 (configuration not stated)	n	x	x	n
C/C(=N\NC(=O)c1nnn(-c2nonc2N)c1CN(C)c1ccccc1)c1ccccn1	x	x	n	-91
Cc1ccc(S(=O)(=O)Nc2ccc3ccccc3n2)cc1	n	n	n	n
O=C(N/N=C/C(Br)=C\c1ccccc1)c1ccc2nc[nH]c2c1	-77	n	u	n
CN1CCN(S(=O)(=O)c2cccc(C(=O)Nc3sccc3C(N)=O)c2)CC1	-80	x	x	-77
CCCCC1=CC2=CC(=O)C(C)(OC(=O)CC)C(=O)C2=CN1CCCN(CC)CC (configuration not stated)	x	n[11.5 µM]	x	x
CN(C)c1ccc(C=Cc2ccnc3c(O)cccc23)cc1	n	x	x	n
Cc1ccccc1OCC(=O)N/N=C/c1cccc2cccnc12	n	n	n	-76
Cc1cc(/C=N/NC(N)=S)c(O)c(/C=N/NC(N)=S)c1	-92	n	x	-87

Source: PubChem BioAssay (National Center for Advancing Translational Sciences (NCATS))
